Assay in all cases: NCI-60 one-dose screen, 48 h (100 = growth as untreated, 0 = no growth, -100 = all killed)
Common to all, as to conditions: 10 µM unless noted

Assay [1] deals with NCI-H23 lung.
Assay [2] has as its system NCI-H226 lung.
The test system of assay [3] is NCI-H322M lung.
Assay [4] concerns HOP-62 NSCLC.
In assay [5] the test system is NCI-H460 lung.
The test system of assay [6] is HOP-92 NSCLC.
The test system of assay [7] is NCI-H522 lung.
Assay [8] deals with A549/ATCC NSCLC.
Assay [9] concerns 786-0 renal.
In assay [10] the test system is COLO 205 colon.

About 83,000 compounds went through this panel and 20% of them were active in at least one assay; those are over-represented in the sample as a whole.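 Step 1: grow cells in 96-well plates. Step 2: add test compound at a single concentration. Step 3: incubate 48 h. Step 4: record percent growth.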 Unmarked numbers belong to inactive results. The source made the active and inactive calls. The calls were made as follows: active = growth percent below 10; inactive = the rest.

Take `COc1ccc(NC(=O)c2cc(NCc3cc(O)ccc3O)ccc2O)cc1`: the growth in [1] is 90.4%; in assay [2], 97%; in assay [3], 91.1%; in assay [4] it was 101%; in assay [5], 87.2%; in assay [6] it was 106%. Moreover, the growth in assay [7] was -0.814% (active); in assay [8] it was 78.7%; in assay [9] it was 107%; in assay [10], 113%.

As to `Cc1nn(-c2ccccc2)c(Cl)c1/C=C/C(=O)c1ccc(F)cc1`, the growth is 94.6% in [1]; 85.8% in assay [2]; 91.2% in assay [3]; 89.5% in [4]; 98% in assay [5]; 88.1% in [6]. Also, the growth in assay [7] was 69.4%; in [8] it was 83.8%; in assay [9], 12.6%; in [10], 105%.

`N=C1C(c2nc3ccccc3s2)=C(O)CN1c1cc(Cl)cc(Cl)c1`: the growth in assay [1] is 88.6%; in [2] it was 102%; in assay [3], 89.1%; in [4] it was 62.2%; in assay [5] it was 67.5%; in assay [6] it was -15.8% (active). The growth in [7] is 86.5%; in assay [8] it was 71.4%; in assay [9] it was 71.1%; in assay [10], 90.6%.

For `COc1ccc(/C=C/c2nc(Nc3ccc(S(=O)(=O)Nc4nc(C)cc(C)n4)cc3)c3ccccc3n2)cc1`, the growth is 78.1% in assay [1]; 68.9% in assay [2]; 29% in [3]; 75.6% in [4]; 63% in assay [5]; 66.4% in assay [6]. Moreover, the growth in assay [7] is 68.5%; in [8], 42.2%; in [9], 78.8%; in assay [10], 59.8%.

In the case of `COc1cc(/C=C\c2cc(OC)c(OC)c(OC)c2)cc(NC(=O)/C=C/c2cc(OC)c(OC)c(OC)c2)c1OC`, the growth was 27.8% in assay [1]; 66.6% in [2]; 66.8% in assay [3]; 63.7% in [4]; 55.7% in assay [5]; 45% in assay [6]. The growth in assay [7] was 23.3%; in assay [8], 60.8%; in assay [9] it was 51.6%; in [10], 38.2%.

With `COc1cccc2c1c1nc3cc(C)c(C)cc3nc1n2CCN(C)C`, the growth in [1] was 18.4%; in assay [2], -6.81% (active); in [3], 24.7%; in assay [4], 24.9%; in assay [5] it was 7.95% (active); in [6] it was 36.1%. For the same molecule, the growth in assay [7] is -4.98% (active); in assay [8], 10.6%; in assay [9], 36%; in assay [10], 9.54% (active).

`O=c1[nH]nc(-c2ccccc2)c2sc3ncc(-c4ccc(Br)cc4)n3c12`: the growth in assay [1] is 61.6%; in [2], 43.8%; in [3], 72.3%; in assay [4] it was 48.8%; in [5], 33.8%; in assay [6] it was 65.3%. Besides, the growth in assay [7] was -1.56% (active); in assay [8] it was 82.9%; in assay [9], 53%; in assay [10], 37.2%.

Consider `O=S(=O)(NCCNc1nccc(-c2c(-c3cccc(F)c3)nc3sccn23)n1)c1ccccc1`, for which the growth was 56.1% in [1]; 34.5% in assay [2]; 51.5% in [3]; 60.2% in assay [4]; 25.9% in assay [5]; 51.5% in assay [6]. Besides, the growth in assay [7] was 43.7%; in [8], 25.2%; in assay [9], 47.4%; in [10], 24.2%.

`Cn1cc(CC2CC(=O)N(c3ccccc3)C2=O)sc1=NC(=O)c1ccccc1` (stereo not given): the growth in assay [1] was 95.8%; in [2] it was 97.5%; in assay [3], 92.5%; in assay [4], 92.9%; in assay [5] it was 106%; in assay [6], 85.1%. Besides, the growth in [7] was 92.8%; in assay [8], 101%; in assay [9], 94.4%; in [10], 111%.

Regarding `C/C(=N\Nc1cc(C)nc2ccc(Br)cc12)c1ccc([N+](=O)[O-])cc1`, the growth in assay [1] was 88.4%; in assay [2], 90%; in assay [3], 82.7%; in [4], 76.9%; in [5], 69.8%; in [6] it was 77%. The growth was 76.6% in [7], 78.6% in assay [8], 10% in assay [9] and 31.8% in assay [10].

`CCN(CC)CCCC(C)Nc1cc(O)cc2cccnc12` (stereo not given): the growth was 98.8% in assay [1]; 112% in [2]; 110% in [3]; 104% in assay [4]; 108% in [5]; 89.4% in assay [6]. The growth in [7] is 125%; in assay [8] it was 96.2%; in assay [9] it was 118%; in assay [10] it was 74.5%.

On to `O=C1c2ccccc2C(=O)c2c([N+](=O)[O-])ccc(Cl)c21`, for which the growth in assay [1] was 89.3%; in assay [2], 102%; in assay [3], 99.7%; in assay [4], 111%; in assay [5], 101%; in [6], 76.5%. Besides, the growth is 59.2% in assay [7], 93.7% in [8], 96.6% in [9] and 116% in assay [10].

As to `COc1cc2c(=O)n(CCN(C)C)c3c4cc5c(cc4ccc3c2cc1OC)OCO5`, the growth in assay [1] is -20.7% (active); in [2], -97.6% (active); in assay [3], -15.7% (active); in [4], -5.77% (active); in assay [5] it was -31.6% (active); in assay [6] it was -9.74% (active). In addition, the growth in assay [7] is -37.9% (active); in [8], -84.9% (active); in assay [9], -58.7% (active); in [10], -56.3% (active).
